# PubChem BioAssay AID504340 (NMMLSC, 2011)
# A number with no mark means an inactive call.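 How the source made its calls: active means GFP response above 150% of the DMSO control; inconclusive means Under 70 cell events counted for a yeast strain; inactive means the rest.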
# Assay: yeast TOR pathway CIT2-GFP reporter retest – flow cytometry, third cherry pick, single plex, confirmation (AID 504340);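 further: median GFP fluorescence over all cells with no mother versus daughter split; sample signal as a ratio to the plate DMSO mean so 100% equals DMSO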
# Settings: S. cerevisiae CIT2-GFP strain, 3 h, at 10 µM, active compounds read high
row,SMILES,GFP response vs DMSO
1,Cc1ccc2c(Cl)cc(Cl)c(O)c2n1,138%
2,Cc1ccc(Nc2nc(N)[nH]c(=O)c2N=O)cc1,106%
3,CN1CCN(C(=O)c2cc(COc3ccc(F)cc3Cl)on2)CC1c1ccccc1 (centres undefined),106%
4,COc1cccc2c(O)cc(=O)n(C)c12,103%
5,N#Cc1c(N)nc(N)nc1Nc1ccc(Br)cc1,99.3%
6,COc1cc(OC)cc(C(=O)Nc2ccc(-c3nc4ccccc4o3)cc2)c1,112%
7,Cc1ccc2c(C)ccc(O)c2n1,106%
8,Cc1nc(Nc2ccc(Cl)cc2)c(C#N)c(=O)[nH]1,107%
9,CCCC(=O)Nn1cnc2c(c1=O)C1(CCCCC1)Cc1ccccc1-2,94.5%
10,COc1ccc(N/C=C/C(=O)c2ccc(Cl)cc2)cc1,107%
11,Cc1cccc(N/C=C/C(=O)c2ccc(Cl)cc2)c1,97.7%
12,Cc1cccc(Nc2cc(=O)[nH]c(=O)[nH]2)c1C,96.1%
13,COc1ccccc1-c1cc(C(F)(F)F)nc(S(C)(=O)=O)n1,106%
14,COc1cccc(N/C=C/C(=O)c2ccc(Cl)cc2)c1,107%
15,COC(=O)COc1c(Cl)cc(Cl)c2ccc(C)nc12,106%
16,C=CCNc1nc(N)c([N+](=O)[O-])c(Nc2ccccc2OC)n1,127%
17,OCCN1CCN(c2ncnc3ccc(Br)cc23)CC1,101%
18,COC1=C/C(=C/c2c(N)n3cc(C)sc3nc2=O)C=CC1=O,124%
19,CC1=CN2C(=N)/C(=C/c3ccc(C)o3)C(=O)N=C2S1,112%
20,C/C(=C\C(=O)c1ccc(C)cc1)Nc1cccc(O)c1,103%

row,SMILES,GFP response vs DMSO
1,NC(=O)c1ccnc2c(O)cccc12,101%
2,COc1ccccc1Nc1nc(NCCCN(C)C)nc(N)c1[N+](=O)[O-],107%
3,CCN(CC)c1ncnc2ccc(Br)cc12,97.7%
4,CS(=O)(=O)Oc1ccc(Br)c2cccnc12,103%
5,COc1cc(=O)n(C)c2c(O)cccc12,92.8%
6,Nc1ccc(O)c2c1C(=O)c1ccccc1C2=O,107%
7,Cc1ccc2c(Cl)cc(Cl)c(OCC(=O)O)c2n1,109%
8,CSc1nc(Nc2ccc(Cl)cc2)c(C#N)c(=O)[nH]1,104%
9,Cc1ccc(Nc2cc(=O)[nH]c(=O)[nH]2)cc1Cl,99.3%
10,COc1ccccc1OCc1cc(C(=O)N2CCN(C)C(c3ccccc3)C2)no1 (centres undefined),103%
11,O=C(O)CCCCCNc1ncnc2ccc(Br)cc12,106%
12,CC(=O)Nc1ccc(-c2nc3ccccc3o2)cc1,99.3%
13,CNc1nc(C)c([N+](=O)[O-])c(Nc2ccc(OC)cc2)n1,97.7%
14,CC(=O)Nn1cnc2c(c1=O)C1(CCCC1)Cc1ccccc1-2,89.6%
15,Cc1cc(C)c2ccc(N)nc2c1O,99.3%
16,Cc1cn2c(N)c(C=C3C=C(Cl)C(=O)C(Cl)=C3)c(=O)nc2s1,101%
17,Nn1cnc2c(c1=O)C1(CCCCC1)Cc1ccccc1-2,129%
18,Cc1nc(Nc2ccc(Br)cc2Br)c([N+](=O)[O-])c(=O)[nH]1,103%
19,CCN(CC)C(=O)Oc1cc(=O)n(C)c2ccccc12,101%
